Data reported in PubChem BioAssay (NCATS).
Inconclusive results are not listed. Where a call stands in place of a potency, no number is given. More than one record can exist for a structure, and the calls need not agree. Active and inactive are the calls of the source. Unless noted, calls follow the shape of the dose curve; as a rule, active = well fitted curve in the direction sought with a large enough effect; inconclusive = small, poorly fitted or top-dose-only effect, or another doubt; inactive = no such curve, though single readings can be large; an effect the other way counts as inactive or inconclusive.

Key:
[1] = Quantitative high throughput screen for delayed death inhibitors of the malarial parasite plastid, 96 hour incubation (AID 488745); also: nearly all actives have a fitted effect of over 70% in size; also: potency is read from the fitted curve at half-maximal effect
In short: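 Infected erythrocytes were added to compound in Albumax-supplemented RPMI 1640 at 0.1% parasitemia and 2% hematocrit (final), incubated 96 h at 37 C under 5% CO2, then luciferase reagent was added and luminescence measured.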

[2] = Quantitative high throughput screen for delayed death inhibitors of the malarial parasite plastid, 48 hour incubation (AID 488752); also: nearly all actives have a fitted effect of over 65% in size; also: potency is read from the fitted curve at half-maximal effect
In short: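 Readout is firefly luciferase luminescence from a reporter integrated into the parasite genome, with lower signal taken as inhibited growth. Infected red cells (0.1% parasitemia, 2% hematocrit final) are cultured with compound for one 48 h cycle at 37 C.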

[3] = biological target: Thioredoxin reductase 1, cytoplasmic (Rattus norvegicus) (UniProt O89049); test: qHTS Assay for Substrates of Mammalian Selenoprotein Thioredoxin Reductase 1 (TrxR1) (AID 488772);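 also: NADPH fluorescence in the first read after selenite addition and not the 8 min delta; series mostly up to about 57 µM; a drop in NADPH fluorescence below the no-compound background marks a TrxR1 substrate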
In short: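 Quantitative HTS in Tris-HCl buffer at pH 7.5 with EDTA and Tween-20, using rat TrxR1, 400 uM NADPH and 400 uM selenite (final). A fall in initial NADPH fluorescence relative to background marked substrate behaviour.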

[4] = biological target: Thioredoxin reductase 1, cytoplasmic (Rattus norvegicus) (UniProt O89049); test: qHTS Assay for Inhibitors of Mammalian Selenoprotein Thioredoxin Reductase 1 (TrxR1) (AID 488773); conditions: Potency: inhibition;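 also: drop in NADPH fluorescence over an 8 min run after selenite addition; series mostly up to about 57 µM; nearly all actives have a fitted effect of over 40% in size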
In short: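 Steps: enzyme (90 nM) plus NADPH (400 uM final), 5 min at ~22 deg C; compound added, 15 min; selenite (400 uM final) added; fluorescence followed for 8 min. Concentration-response curves derived from the normalized delta values.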

[5] = biological target: Flap endonuclease 1 (Homo sapiens) (UniProt P39748); test: qHTS Validation Assay for the Inhibitors of Human Flap endonuclease 1 (FEN1) (AID 488816)
In short: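 Readings taken at 0 and 15 min after starting the reaction with 50 nM (final) substrate supplied the signal. Compounds had first sat with 10 nM FEN1 reagent for 15 min at room temperature. Values come from Hill-equation concentration-response fits.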

[6] = biological target: M-phase phosphoprotein 8 (Homo sapiens) (UniProt Q99549); test: qHTS Validation Assay for Inhibitors for MPP8 Chromodomain Interactions with Methylated Histone Tails (AID 488949); also: nearly all actives have a fitted effect of over 55% in size; also: potency is read from the fitted curve at half-maximal effect
In short: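 MPP8 (50 nM) was pre-bound to 50 nM biotinylated H3(1-18)K9me3 peptide in PBS pH 7.4 with 0.01% Tween-20. Compounds were then added for 30 min at room temperature, and complex disruption was read by AlphaScreen with streptavidin donor and nickel-chelate acceptor beads.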

[7] = biological target: Methanococcus maripaludis chaperonin (MmCpn) (UniProt Q6LX38); test: High-Throughput Screening for Modulators of Cytosolic Chaperonin Activity: MmCpn Primary Screen (AID 488978);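 also: 50 nM MmCpn enzyme hydrolysing 30 µM ATP at 37 °C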
In short: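 MmCpn at 50 nM final was preincubated 5 min at RT with compound. ATP was then added at 30 uM final for 10 min at 37 C. ADP formed was detected by Transcreener HTRF (665/590 nm).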

[8] = biological target: Transient receptor potential cation channel subfamily V member 1 (Homo sapiens) (UniProt Q8NER1); test: HTS Assay for Compounds that Act as Enhancers of the Vanilloid Receptor 1 (AID 488979)
In short: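 Calcium influx kinetics via Fluo-8 (480/520 nm) in TRPV1-expressing cells, 2000/well cultured overnight at 35.5C. Compound-alone read 3 min (agonist phase), followed by EC20 capsaicin challenge for 2 min (enhancer phase).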

[9] = biological target: Thyrotropin receptor (Homo sapiens) (UniProt P16473); test: qHTS Assay for Antagonists of the Thyroid Stimulating Hormone Receptor (AID 488980); also: series mostly up to about 58 µM
In short: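 TSHR-transfected HEK293 cells (2000/well) in HEPES-buffered HBSS with 70 uM RO 20-1724 were stimulated with 4 nM TSH (EC80, final) in the presence of compound. cAMP was measured by HTRF competition after lysis and 30 min at RT.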

[10] = biological target: D(1A) dopamine receptor (Homo sapiens) (UniProt P21728); test: HTS Assay for Allosteric Agonists of the Human D1 Dopamine Receptor: Primary Screen for Agonists (AID 488981)
In short: (§1)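 Calcium flux in an inducible, force-coupled HEK293 Trex D1 line (overnight at 30 C): agonist mode is the 180 s kinetic read after compound; potentiator mode is the following 180 s read after dopamine at EC20.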

[11] = biological target: D(1A) dopamine receptor (Homo sapiens) (UniProt P21728); test: HTS Assay for Allosteric Agonists of the Human D1 Dopamine Receptor: Primary Screen for Potentiators (AID 488982)
In short: as §1

[12] = biological target: D(1A) dopamine receptor (Homo sapiens) (UniProt P21728); test: HTS Assay for Allosteric Agonists of the Human D1 Dopamine Receptor: Primary Screen for Antagonists (AID 488983);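 also: calcium flux response to an EC80 dopamine challenge measured with no-wash dye; nearly all actives have a fitted effect of over 65% in size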
In short: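 Cells are induced with tetracycline and incubated overnight at 30 C, then loaded with calcium dye for 30 to 90 minutes at room temperature. Compound addition is followed by a 180 s read, then an EC80 dopamine addition and another 180 s read.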

[13] = Validation screen for small molecules that induce genotoxicity in human embryonic kidney (HEK293T) cells expressing luciferase-tagged ELG1 (AID 493106)
In short: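 Luminescence from an ELG1-luciferase fusion serves as the read-out, rising when genetic stress elevates ELG1 protein. HEK293T reporter cells (2,000 per well) received 23 nL compound, incubated 16 hr at 37 °C, then ONE-Glo for 30 min at room temperature.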

[14] = biological target: ATPase family AAA domain-containing protein 5 (Homo sapiens) (UniProt Q96QE3); test: Validation screen for small molecules that inhibit ELG1-dependent DNA repair in human embryonic kidney (HEK293T) cells expressing luciferase-tagged ELG1 (AID 493107); also: nearly all actives have a fitted effect of over 70% in size; also: potency is read from the fitted curve at half-maximal effect
In short: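 Luminescence from ONE-Glo, developed 30 min at room temperature, served as read-out of ELG1-luciferase levels. Beforehand, reporter HEK293T cells received 5-fluorouridine plus test compound for 16 hr at 37 °C.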

[15] = biological target: Thyrotropin-releasing hormone receptor (Homo sapiens) (UniProt P34981); test: qHTS for Small Molecule Agonists and Allosteric Enhancers of Human TRH Receptor: Validation Screen for Agonists (AID 493127;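 active = calcium activation more than 3 SD above the typical response in the agonist read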;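 also: intracellular calcium rise by fluo-8 fluorescence before TRH EC20 addition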); conditions: TRH receptor agonist cell assay; at 2 µM; stronger effect = higher value
In short: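 Cells 2000/well, 10% FCS, 18 h 33.5C/5% CO2 → fluo-8 Ca dye, RT 30 min–1.5 h → FDSS baseline 10 × 1 s → compound added → 230 cycles (1 s/cycle) agonist mode. TRH controls.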

[16] = qHTS for Inhibitors of Cell Surface uPA Generation: Validation Assay (AID 493164)
In short: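 RAW 264.7 cells (4000/well) were plated overnight, then exposed for 18 h at 37 C, 5% CO2 to compounds in a 7-point 1:5 titration (2.45 nM–38.3 uM final). Intracellular ATP was read by ATP-Lite luminescence.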

[17] = Nrf2 qHTS screen for inhibitors: Validation (AID 493153; active = well fitted inhibition curve with a large enough effect in the main read-out, with a control signal flat, not every such curve was filed as active); conditions: Potency: luciferase luminescence; viability change: measured here: cytotoxicity max response
In short: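 Luminescence from an ARE-firefly luciferase reporter in A549 cells gives Nrf2 inhibition; an earlier CellTiter-Fluor fluorescent read flags cytotoxicity. Cells in 5% FBS OPTI-MEM received compound dilution series for 18-24 h at 37°C.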

[18] = biological target: Chromobox protein homolog 1 (Homo sapiens) (UniProt P83916); test: qHTS Validation Assay for Inhibitors of HP1-beta Chromodomain Interactions with Methylated Histone Tails (AID 488953); also: nearly all actives have a fitted effect of over 50% in size; also: potency is read from the fitted curve at half-maximal effect
In short: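 50 nM HP1-beta + 50 nM biotin-H3(1-18)K9me3, PBS pH 7.4, 0.01% Tween-20, 30 min RT; compound added, 30 min RT; AlphaScreen beads 10 ug/mL final, 30 min dark; luminescence read.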

Sequence of Thyrotropin-releasing hormone receptor (Homo sapiens) (P34981 whole entry, looked up): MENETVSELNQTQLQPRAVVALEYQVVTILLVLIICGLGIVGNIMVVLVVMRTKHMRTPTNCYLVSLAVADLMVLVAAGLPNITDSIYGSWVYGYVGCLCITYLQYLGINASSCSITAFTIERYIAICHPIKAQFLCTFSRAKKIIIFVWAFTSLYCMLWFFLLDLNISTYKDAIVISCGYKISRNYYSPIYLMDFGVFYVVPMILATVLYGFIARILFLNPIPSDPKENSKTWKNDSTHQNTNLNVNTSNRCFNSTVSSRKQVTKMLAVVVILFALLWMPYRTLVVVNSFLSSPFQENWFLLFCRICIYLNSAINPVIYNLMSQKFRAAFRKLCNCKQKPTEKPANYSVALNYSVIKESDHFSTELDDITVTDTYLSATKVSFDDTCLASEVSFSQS
Sequence of Transient receptor potential cation channel subfamily V member 1 (Homo sapiens) (Q8NER1 whole entry, looked up): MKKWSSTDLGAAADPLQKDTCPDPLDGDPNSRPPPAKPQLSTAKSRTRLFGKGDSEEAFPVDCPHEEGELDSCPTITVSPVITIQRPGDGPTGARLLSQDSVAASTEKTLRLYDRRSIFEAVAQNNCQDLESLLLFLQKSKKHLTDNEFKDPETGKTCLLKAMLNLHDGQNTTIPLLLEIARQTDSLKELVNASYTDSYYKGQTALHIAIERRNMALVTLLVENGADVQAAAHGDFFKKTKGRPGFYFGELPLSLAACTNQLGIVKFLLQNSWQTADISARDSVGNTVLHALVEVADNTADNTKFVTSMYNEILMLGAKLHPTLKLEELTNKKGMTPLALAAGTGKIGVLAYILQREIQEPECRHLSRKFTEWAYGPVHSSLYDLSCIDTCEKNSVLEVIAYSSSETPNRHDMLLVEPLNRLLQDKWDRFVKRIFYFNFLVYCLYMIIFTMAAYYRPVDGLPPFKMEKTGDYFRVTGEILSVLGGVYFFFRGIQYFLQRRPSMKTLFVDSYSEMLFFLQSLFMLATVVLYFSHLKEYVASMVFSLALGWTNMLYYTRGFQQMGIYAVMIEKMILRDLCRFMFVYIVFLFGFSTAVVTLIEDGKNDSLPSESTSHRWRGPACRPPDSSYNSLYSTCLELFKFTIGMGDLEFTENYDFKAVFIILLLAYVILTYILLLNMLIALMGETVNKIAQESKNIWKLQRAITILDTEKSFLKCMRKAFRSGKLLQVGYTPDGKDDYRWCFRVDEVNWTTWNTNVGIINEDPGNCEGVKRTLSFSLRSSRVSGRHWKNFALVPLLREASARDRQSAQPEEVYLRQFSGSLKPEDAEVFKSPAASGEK
Sequence of M-phase phosphoprotein 8 (Homo sapiens) (Q99549 whole entry, looked up): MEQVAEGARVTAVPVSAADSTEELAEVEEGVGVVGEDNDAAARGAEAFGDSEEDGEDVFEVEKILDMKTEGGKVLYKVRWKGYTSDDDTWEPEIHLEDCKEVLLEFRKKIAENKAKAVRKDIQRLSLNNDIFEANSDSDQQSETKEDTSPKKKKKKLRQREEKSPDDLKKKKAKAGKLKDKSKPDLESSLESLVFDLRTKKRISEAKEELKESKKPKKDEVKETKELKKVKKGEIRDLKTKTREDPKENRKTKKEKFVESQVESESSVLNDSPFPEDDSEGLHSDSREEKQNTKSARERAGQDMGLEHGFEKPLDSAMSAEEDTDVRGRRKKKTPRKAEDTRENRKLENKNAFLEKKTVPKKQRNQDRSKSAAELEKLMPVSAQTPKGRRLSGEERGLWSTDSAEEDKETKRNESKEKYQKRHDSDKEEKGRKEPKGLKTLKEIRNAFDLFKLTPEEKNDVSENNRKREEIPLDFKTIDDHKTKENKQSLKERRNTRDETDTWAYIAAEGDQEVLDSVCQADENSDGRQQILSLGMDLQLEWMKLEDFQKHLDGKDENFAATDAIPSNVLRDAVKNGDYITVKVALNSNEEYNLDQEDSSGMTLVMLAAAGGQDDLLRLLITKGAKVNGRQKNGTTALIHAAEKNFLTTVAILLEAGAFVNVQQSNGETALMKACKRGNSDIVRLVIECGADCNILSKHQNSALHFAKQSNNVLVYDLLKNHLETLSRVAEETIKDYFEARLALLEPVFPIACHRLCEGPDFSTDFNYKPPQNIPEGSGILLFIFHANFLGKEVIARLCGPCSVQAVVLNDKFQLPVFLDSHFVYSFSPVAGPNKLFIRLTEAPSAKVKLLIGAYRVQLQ
Sequence of Thioredoxin reductase 1, cytoplasmic (Rattus norvegicus) (O89049 whole entry, looked up): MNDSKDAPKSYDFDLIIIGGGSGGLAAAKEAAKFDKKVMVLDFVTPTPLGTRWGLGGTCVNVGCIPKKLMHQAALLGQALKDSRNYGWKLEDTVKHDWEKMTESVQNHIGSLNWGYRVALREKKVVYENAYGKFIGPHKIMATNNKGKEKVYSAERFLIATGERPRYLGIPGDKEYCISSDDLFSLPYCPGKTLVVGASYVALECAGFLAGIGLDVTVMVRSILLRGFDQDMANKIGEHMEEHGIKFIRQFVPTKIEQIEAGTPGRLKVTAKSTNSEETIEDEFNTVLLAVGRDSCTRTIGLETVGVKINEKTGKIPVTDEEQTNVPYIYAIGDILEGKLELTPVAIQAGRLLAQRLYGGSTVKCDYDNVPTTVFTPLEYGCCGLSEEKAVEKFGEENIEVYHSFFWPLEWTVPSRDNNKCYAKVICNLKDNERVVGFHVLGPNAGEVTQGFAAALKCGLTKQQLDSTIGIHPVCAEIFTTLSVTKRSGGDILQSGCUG
Sequence of Chromobox protein homolog 1 (Homo sapiens) (P83916 whole entry, looked up): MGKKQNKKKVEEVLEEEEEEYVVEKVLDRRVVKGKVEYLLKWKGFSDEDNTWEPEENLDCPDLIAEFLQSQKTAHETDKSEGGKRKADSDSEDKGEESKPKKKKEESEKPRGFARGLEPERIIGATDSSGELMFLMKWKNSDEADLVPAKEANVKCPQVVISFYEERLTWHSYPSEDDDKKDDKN
Sequence of ATPase family AAA domain-containing protein 5 (Homo sapiens) (Q96QE3 whole entry, looked up, the tested form may be a part): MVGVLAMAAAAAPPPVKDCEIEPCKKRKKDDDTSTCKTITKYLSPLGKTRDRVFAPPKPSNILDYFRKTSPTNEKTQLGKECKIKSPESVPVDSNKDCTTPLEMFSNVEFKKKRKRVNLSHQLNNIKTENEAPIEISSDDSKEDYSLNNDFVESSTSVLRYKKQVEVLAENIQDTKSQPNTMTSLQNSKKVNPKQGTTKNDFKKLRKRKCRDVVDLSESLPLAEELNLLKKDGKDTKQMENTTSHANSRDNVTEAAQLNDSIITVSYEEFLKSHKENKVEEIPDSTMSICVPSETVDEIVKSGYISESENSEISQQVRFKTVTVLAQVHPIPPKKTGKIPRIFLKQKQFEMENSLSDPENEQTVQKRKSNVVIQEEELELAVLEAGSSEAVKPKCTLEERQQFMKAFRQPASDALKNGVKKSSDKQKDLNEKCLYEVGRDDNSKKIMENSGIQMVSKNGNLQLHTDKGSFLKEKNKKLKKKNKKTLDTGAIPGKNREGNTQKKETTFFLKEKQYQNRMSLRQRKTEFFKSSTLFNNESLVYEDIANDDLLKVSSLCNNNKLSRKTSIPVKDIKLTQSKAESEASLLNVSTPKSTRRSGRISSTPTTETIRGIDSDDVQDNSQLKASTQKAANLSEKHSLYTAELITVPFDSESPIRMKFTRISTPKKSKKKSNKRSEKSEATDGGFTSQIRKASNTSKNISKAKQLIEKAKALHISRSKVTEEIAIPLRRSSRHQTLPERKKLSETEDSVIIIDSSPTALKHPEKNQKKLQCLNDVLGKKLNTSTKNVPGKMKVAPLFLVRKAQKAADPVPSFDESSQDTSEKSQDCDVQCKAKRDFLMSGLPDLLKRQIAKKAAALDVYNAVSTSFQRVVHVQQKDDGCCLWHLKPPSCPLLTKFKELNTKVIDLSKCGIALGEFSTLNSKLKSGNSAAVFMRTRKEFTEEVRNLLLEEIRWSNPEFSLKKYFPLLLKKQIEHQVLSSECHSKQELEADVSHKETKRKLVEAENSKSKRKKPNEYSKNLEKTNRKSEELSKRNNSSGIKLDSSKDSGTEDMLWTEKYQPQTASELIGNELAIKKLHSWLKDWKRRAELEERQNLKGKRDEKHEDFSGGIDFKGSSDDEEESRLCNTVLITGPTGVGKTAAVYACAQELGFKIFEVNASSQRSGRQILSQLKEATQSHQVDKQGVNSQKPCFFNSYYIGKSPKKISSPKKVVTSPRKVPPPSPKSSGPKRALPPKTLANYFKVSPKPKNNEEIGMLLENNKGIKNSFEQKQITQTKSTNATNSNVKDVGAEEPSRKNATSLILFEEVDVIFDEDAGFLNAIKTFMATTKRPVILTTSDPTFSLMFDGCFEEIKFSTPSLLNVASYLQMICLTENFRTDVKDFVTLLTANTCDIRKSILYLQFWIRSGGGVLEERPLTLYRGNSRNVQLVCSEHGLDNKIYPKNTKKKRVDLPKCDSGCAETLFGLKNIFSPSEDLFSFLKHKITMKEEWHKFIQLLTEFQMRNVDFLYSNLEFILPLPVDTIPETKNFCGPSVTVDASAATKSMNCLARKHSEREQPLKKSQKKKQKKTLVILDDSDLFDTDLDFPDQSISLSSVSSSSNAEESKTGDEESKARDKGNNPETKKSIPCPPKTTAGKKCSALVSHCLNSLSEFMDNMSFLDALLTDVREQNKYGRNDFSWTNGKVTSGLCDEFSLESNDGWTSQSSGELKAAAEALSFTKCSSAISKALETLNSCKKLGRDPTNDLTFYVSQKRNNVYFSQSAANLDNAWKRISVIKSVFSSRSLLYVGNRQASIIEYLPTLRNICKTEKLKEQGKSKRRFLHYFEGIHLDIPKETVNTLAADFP
Sequence of Flap endonuclease 1 (Homo sapiens) (P39748 whole entry, looked up): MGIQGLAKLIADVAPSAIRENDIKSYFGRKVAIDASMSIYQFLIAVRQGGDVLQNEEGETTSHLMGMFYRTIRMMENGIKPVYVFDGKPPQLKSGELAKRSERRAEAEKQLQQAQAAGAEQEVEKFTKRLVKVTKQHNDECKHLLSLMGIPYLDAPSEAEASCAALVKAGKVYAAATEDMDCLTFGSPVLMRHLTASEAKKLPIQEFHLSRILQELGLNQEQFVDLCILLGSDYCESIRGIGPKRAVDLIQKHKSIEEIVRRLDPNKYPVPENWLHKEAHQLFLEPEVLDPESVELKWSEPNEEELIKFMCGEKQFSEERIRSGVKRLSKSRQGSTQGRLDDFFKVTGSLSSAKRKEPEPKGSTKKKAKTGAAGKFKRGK

SMILES | Potency [1] | Potency [2] | outcome [3] | Potency [4] | Potency [5] | Potency [6] | outcome [7] | outcome [8] | outcome [9] | Potency [10] | Potency [11] | Potency [12] | Potency [13] | Potency [14] | activation [15] | outcome [16] | Potency [17] | viability change [17] [%] | Potency [18]
COc1ccc2[nH]c3c(c2c1)CCNC3 | inactive | inactive | inactive | inactive | inactive | inactive | inactive | inactive | inactive | inactive | inactive | inactive | inactive | inactive | 1.56% (inactive) | inactive |  |  | 
C[C@H](N)CN1CCc2ccc(Br)cc21 | inactive | inactive | inactive | inactive | inactive | inactive | inactive |  | inactive |  | inactive | inactive | inactive | inactive |  |  | inactive | -2.43 | 
CCCN1CC[C@@H]2c3cc(O)ccc3CC[C@@H]21 | inactive | inactive | inactive | inactive | inactive | inactive | inactive | inactive | inactive | inactive | inactive |  | inactive | inactive |  | inactive | inactive | 9.01 | 
C[N+]1(C)CCC(OC(=O)C(c2ccccc2)c2ccccc2)CC1 | 2.08 µM (active) | 9.28 µM (active) |  |  |  | inactive |  | inactive | inactive |  |  |  |  |  |  |  |  |  | 
NC(=O)CI | inactive | inactive | inactive |  | inactive | 8.91 µM (active) | inactive | inactive | inactive | inactive | inactive | inactive | inactive | inactive | -0.125% (inactive) |  | inactive | 7.18 | 
O=[N+]([O-])c1ccc2nc(N3CCNCC3)ccc2c1 | inactive | inactive | inactive | inactive |  | inactive | inactive | inactive | inactive | inactive | inactive |  |  | inactive |  | inactive |  |  | 
C#CCN[C@H](C)Cc1ccccc1 | inactive | inactive | inactive | inactive |  | inactive | inactive | inactive | inactive | inactive | inactive | inactive | inactive | inactive | 1.31% (inactive) | inactive | inactive | 0.263 | inactive
CC(Cc1ccc(OCC(=O)O)cc1)NCC(O)c1cccc(Cl)c1 (stereo unspecified) | inactive | inactive |  | inactive | inactive | inactive | inactive | inactive | inactive | inactive | inactive | inactive | inactive | inactive |  | inactive | inactive | -9.13 | inactive
CCn1cnc2c(Nc3cccc(Cl)c3)nc(N[C@@H]3CCCC[C@@H]3N)nc21 | 0.208 µM (active) | 5.86 µM (active) | inactive | inactive |  | 39.8 µM (active) and inactive | inactive |  | inactive |  | inactive | inactive | inactive | 4.61 µM (active) |  |  |  |  | 39.8 µM (active)
